For 60 compounds, survival results are on record in PubChem BioAssay AID463173 (ICCB-Longwood Screening Facility, Harvard Medical School, 2010).

Structures are written as SMILES. Screen size: about 52,000 compounds; about 1,700 (3.3%) were called active. For the sample, actives were picked, then their nearest neighbours and some compounds at random. Values without a mark were called inactive. No stated cut-off is given here; in the data, active means survival mostly below about 52% (no sharp cut-off); inactive means mostly above about 56%.

This assay has as its system Wild type. Nature of the assay: growth inhibition of S. aureus wild type versus tarO mutant, primary screen, teichoic acid synthesis inhibitors, RN4220, OD600 (AID 463173). The conditions noted are these: S. aureus RN4220 wild type/DeltatarO growth, OD600, 18 h, stronger effect = lower value, screened at 18.75 µg/mL (by protocol).
As to `COC(=O)C(C)Sc1nc2c([nH]c3ccccc32)c(=O)n1-c1ccc(OC)cc1` (stereo not given), the survival was 75%. With `COc1cccc(NC(=O)Cn2nc(N3CCN(c4ccccc4)CC3)ccc2=O)c1`, the survival is 85%. To `Cc1ccc(CNC(=O)c2cc3c(s2)-c2ccccc2SC3)cc1` belongs 120%; to `CCOC(=O)c1oc2c(c1C)-c1nn(Cc3ccc(Cl)cc3)cc1CC2`, 2% (active). On to `COc1ccc(-c2nc3sc(CCNC(=O)C(=O)Nc4ccccc4C#N)c(C)n3n2)cc1`, for which the survival was 85%. For `O=S(=O)(Nc1ccccc1C(F)(F)F)c1ccc(N2CCCCS2(=O)=O)cc1` the value was 136%. As to `Cc1coc2c(C)c3oc(=O)c(CCC(=O)NCCc4ccccc4)c(C)c3cc12`, the survival was 84%. For `Cc1ccc(Cl)cc1N1CCN(C(=O)c2cc(S(=O)(=O)N3CCCC3)c[nH]2)CC1` the value was 77%; for `Cc1ccc(S(=O)(=O)NCCc2cn3ccsc3n2)cc1`, 57%.

For the compound `CCCCNc1nc2c(c(=O)n(Cc3ccc(Cl)c(Cl)c3)c(=O)n2C)n1C`, the survival was 1% (active).

Turning to `Cc1cccc(NC(=O)c2cc3c(=O)n(Cc4cccnc4)ccc3nc2C)c1`, the survival was -3% (active).

On to `CCOc1ccc(N(CC)C(=O)Cn2cnc3sc(C)c(S(=O)(=O)N4CCN(c5ncccn5)CC4)c3c2=O)cc1`, for which the survival is 78%. As to `Cc1cc(C)cc(NC(=O)CSc2nccn2-c2ccccc2)c1`, the survival is 135%. For `Oc1c(C(c2ccccc2)N2CCOCC2)sc2nc(-c3ccco3)nn12` (stereo not given) the value was 88%; for `CC1=C(C(=O)Nc2ccccc2Br)C2(CCC(C)CC2)OC1=O` (stereo not given), 83%; for `CCOc1ccccc1NC(=O)NC(CC)c1c(-n2cccc2)sc2c1CCN(C)C2` (stereo not given), 69%. For `CC(NC(=O)C(=O)Nc1c2c(nn1-c1ccc(F)cc1)CSC2)c1ccccc1` (stereo not given), the survival was -4% (active). To `Cc1noc(C)c1S(=O)(=O)N1CCC(C(=O)N2CCN(c3ccccc3)CC2)CC1` belongs 128%; to `Cc1ccc(C(=O)/C=C/c2cn(CC(O)CN3CCc4ccccc43)c3ccccc23)cc1` (stereo not given), 76%. For `CCOC(=O)c1c(C)oc2nc(C)nc(Nc3ccc(CC)cc3)c12`, the survival is 115%. For `CCCCOc1ccc(Cn2c(=O)oc3ccc(C)cc32)cc1OC` the value was 49%; for `COc1cc(C2c3c(-c4c(C)cc(C)cc4O)n[nH]c3C(=O)N2Cc2ccco2)cc(OC)c1OC` (stereo not given), 98%.

Consider `CCOC(=O)C1CCN(c2c(C(=O)c3ccc(OC)cc3)cnc3ccccc23)CC1`, for which the survival is 125%. As to `O=C(NCCc1csc(-c2cccc(F)c2)n1)c1ccco1`, the survival is 69%. As to `Nc1nc(Nc2ccccc2F)sc1C(=O)c1ccc(Cl)cc1`, the survival was -7% (active). For `Cc1ccc(O)c(CNc2cccc3cccnc23)c1` the value was 107%; for `CC1=C(C(=O)OC2CCCC2)C(c2cccc(Cl)c2Cl)CC(=O)N1` (stereo not given), 90%; for `Cc1nc2c(-c3ccccc3)c(C)[nH]n2c(=O)c1Cc1ccc(C(C)C)cc1`, -5% (active). To `Cc1ccc2c(c1)c1c(c(=O)n(-c3ccccc3)c(=O)n1CC(=O)NCC1CCCO1)n2C` (stereo not given) belongs 72%. For `CCc1ccc(-n2nc3cc(C)c(NC(=O)c4cc(OC)cc(OC)c4)cc3n2)cc1` the value was 69%; for `COc1ccc(-c2noc(CC(=O)N(C)c3ccccc3F)n2)cc1`, 84%. `Cn1c(=O)n(-c2cccc(Cl)c2)c(=O)c2sc3ccccc3c21`: the survival is 71%. To `CCC(=O)N1CCc2cc(S(=O)(=O)NC(CC(C)C)C(=O)Nc3ccc(CC)cc3)ccc21` (stereo not given) belongs 84%. To `O=S1(=O)C=C(Sc2nc3ccccc3s2)c2ccccc21` belongs 0% (active); to `Cc1ccccc1Nc1c(-c2ccc(Br)o2)nc2ccc(Cl)cn12`, 10% (active). To `O=C(NCc1ccccc1)C(=O)NCC(c1ccco1)S(=O)(=O)c1cccs1` (stereo not given) belongs 70%; to `COc1ccc(Nc2nc(-c3ccccc3)c3cc(Br)ccc3n2)cc1`, 37%. In the case of `CC(C)OC(=O)Cn1c(C2CC2)nc2ccccc2c1=O`, the survival is 115%.

With `O=C(CCc1nnc2n(Cc3ccccc3Cl)c(=O)c3ccccc3n12)Nc1ccc(F)c(F)c1`, the survival was 89%.

In the case of `COc1ccccc1OC(C)C(=O)Nc1cccc(-c2nc3ccccc3o2)c1` (stereo not given), the survival was 3% (active). To `COc1ccc(NC(=O)c2ccc(CNS(=O)(=O)c3ccc4c(c3)C(C)(C)C(=O)N4C)cc2)cc1` belongs 114%. For `Cc1cccc(NC(=O)N2CCC(CN3CCc4ccccc4C3)CC2)c1C` the value was -4% (active); for `CCOc1ccc(C2C(=O)N(C3CCCCCC3)CC(=O)N2Cc2ccccc2)cc1OC` (stereo not given), 75%. Take `COc1ccc(C(=O)N(CC(=O)NC2CCCC2)C2CCCCC2)cc1OC`: the survival is 106%. For `O=C(NCc1cccnc1)c1cn(C2CC2)c2cc(N3CCN(C(=O)c4cccc(Cl)c4)CC3)c(F)cc2c1=O` the value was 0% (active). For `CC1CCN(S(=O)(=O)c2ccc3nc(NCc4ccccc4)ccc3c2)CC1`, the survival is 131%. For `Cc1c(NC(=O)C(C)(C)Oc2ccc(Cl)cc2)cccc1-c1nc2ccccc2o1` the value was 1% (active).

`Cc1cn(C)c(CC(=O)NCc2ccccc2)c1C(=O)O`: the survival is 80%. Take `COc1ccccc1C(=O)Nc1ccc2nc(N3CCC(C)CC3)cc(C)c2c1`: the survival was 0% (active). To `CC(C)CCn1c(SCc2cccc(F)c2)nc2ccsc2c1=O` belongs 76%; to `CCOC(=O)c1cnc2ccc(OCC)cc2c1NCCc1ccc(OC)c(OC)c1`, 133%; to `Fc1ccc([C@@H]2Nc3ccccc3[C@@H]3C=CC[C@@H]32)cc1`, 88%. For `Cc1ccc(CN2CCN(C3CCN(C(=O)OC(C)(C)C)CC3)C(=O)C2=O)cc1` the value was 124%; for `Cc1cn(C)c(CC(=O)Nc2cccc(Cl)c2C)c1C(=O)O`, 124%; for `Cc1ccccc1CNC(=O)C(=O)NCC(c1cccs1)S(=O)(=O)c1ccc(Cl)cc1` (stereo not given), 74%. To `CCOc1ccc(CN2CCN(Cc3ccc4c(c3)c3ccccc3n4CC)CC2)cc1` belongs -1% (active); to `COc1ccccc1C(=O)Nc1nnc(SCc2cc(=O)c3ccccc3[nH]2)s1`, 72%. `C=CCN1C2=NCCCN2c2ccccc21`: the survival is 113%. In the case of `Cc1ccc(Sc2c(C)nn(C(=O)COc3ccccc3)c2C)cc1`, the survival was 9% (active).

`COC(=O)c1sccc1S(=O)(=O)N(CC(=O)Nc1cc(F)ccc1F)c1ccc(C)c(C)c1`: the survival is 133%.
